Screening data deposited in PubChem by National Center for Advancing Translational Sciences (NCATS).
The list is not random: actives were taken first. Their share in the collection is about 3.7%.
FMDV inh – antivirals against foot and mouth disease virus | hit rate 1.2% among 410,000 | FMDV antiviral cell-based qHTS | Potency, µM (doses to about 57.9 µM), actives largely listed as inhibitors; calls by dose curve; tested in HEK293T cells; note: read-out not given here; nearly all actives have a fitted effect of over 45% in size
RE007 growth inh – less growth of the S. pombe RE007 Vpr strain | S. pombe RE007 Vpr strain, BacTiter-Glo ATP luminescence, 24 h | Potency, µM (titrated, usually from 92.2 µM), most hits filed as inhibitors | hit rate 0.21% among 360,000; active = well fitted falling curve with a large enough effect; inconclusive = small, poorly fitted or top-dose-only effect; inactive = no such curve, though single readings can be large or run the other way; note: nearly all actives have a fitted effect of over 50% in size
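Fission yeast RE007 carrying one integrated HIV-1 vpr copy, seeded at OD 0.01 in PMG+AL medium with 23 nL pinned compound. Grown 24 h at 30 degrees; viability read by BacTiter-Glo luminescence after 5 min.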
Tb PYK inh – blocks Trypanosoma brucei pyruvate kinase; Q57TT1; TbPYK enzyme, Kinase-Glo Plus ATP luminescence, 45 min; Potency, µM (doses to about 76.8 µM), most hits filed as inhibitors; hit rate 0.12% among 410,000; AID 624173; note: nearly all actives have a fitted effect of over 50% in size
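TbPYK + substrate in 50 mM TEA pH 7.2, 100 mM KCl, 10 mM MgCl2, 0.05% BSA, 0.01% Tween-20; cpd pinned; ADP 130 uM final; 45 min RT; Kinase-Glo Plus 10 min; luminescence endpoint.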
Sm TGR block – blocks Schistosoma mansoni thioredoxin glutathione reductase | Q962Y6 | purified TGR, DTNB reduction, TNB absorbance 405 nm | Potency, µM (top dose mostly 114 µM), hits mostly inhibitors | hit rate 3% among 360,000; note: nearly all actives have a fitted effect of over 60% in size
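First, TGR (20 nM dispensed) and NADPH were mixed with compound. Second, a 15 min room-temperature incubation followed. Third, further NADPH and then DTNB were added to start the reaction. Finally, TNB absorbance was monitored kinetically.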
A number is an active result; . = inactive; ? = inconclusive; / = no result shown; [ ] = dose if it differs, or a comment. Unless noted, calls come from the whole dose curve; as a rule, active = well fitted curve in the direction sought with a large enough effect; inconclusive = small, poorly fitted or top-dose-only effect, or another doubt; inactive = no such curve, though single readings can be large; an effect the other way counts as inactive or inconclusive.

SMILES	FMDV inh	RE007 growth inh	Tb PYK inh	Sm TGR block
CC(C)C(c1nnnn1Cc1ccco1)N1CCN(C2CCCC2)CC1 (centres undefined)	.	.	.	.
CC(C)CCNC(=O)CCCOc1cc(=O)n(C)c2ccccc12	.	.	.	.
O=C(Oc1ccccc1)c1cccc2cccnc12	/	35µM	.	.
CCCn1c(C)cc(C(=O)COc2ccc(C)nc2[N+](=O)[O-])c1C	.	.	.	.
O=C(COC(=O)c1ccc(S(=O)(=O)NCc2ccco2)cc1)NCCC1=CCCCC1	.	.	.	44.7µM
CCN1CCN(C(=O)c2cc(-c3ccco3)nc3ccccc23)CC1	.	.	.	28.2µM
CCCCn1c(C)c(C(=O)OCC)c2c(CN3CCCC3)c(O)ccc21	.	.	.	.
Cc1ccc2c(c1)C(C)(C)[C@]1(C)NC(=O)CCN21	.	.	.	.
Cc1ccc(S(=O)(=O)CCC(=O)Oc2ccc3c(C)cc(=O)oc3c2)cc1	.	.	.	22µM
CCOC(=O)C1CCN(S(=O)(=O)c2c(Cl)ccc3nonc23)CC1	/	/	/	0.89µM
S=C(Nc1ccc(Cl)cc1)NC1CCCCC1	.	.	.	.
CC(NCC(=O)Nc1ccccc1C(=O)NC1CC1)c1ccc(Cl)cc1 (centres undefined)	20µM	.	.	/
COc1ccccc1NC(=O)Cn1c(=O)n(-c2cccc(C)c2)c(=O)c2c1c1cc(C)ccc1n2C	.	/	.	.
COC(=O)c1cccc(NC(=O)C2CCN(S(=O)(=O)Cc3ccccc3)CC2)c1C	.	/	.	.
O=C(NNC(=O)c1ccc([N+](=O)[O-])cc1)c1ccc(Br)cc1	.	.	.	.
CC(=O)N(C1CC(C)C(C#N)(C#N)C1(C#N)C#N)N(C)C (centres undefined)	?	.	.	/
O=C(O)c1ccc(NC2=C(n3nnc4ccccc43)C(=O)c3ccccc3C2=O)cc1	.	.	.	7.1µM
COc1ccccc1-c1nc(S(=O)(=O)c2ccc(Cl)cc2)c(N2CCCCCC2)o1	.	/	.	?
O=C1c2ccccc2S(=O)(=O)c2cc(N3CCN(C(=O)c4ccccc4)CC3)ccc21	40µM	.	.	/
Cc1ncc2c(c1CNC(=O)c1ccc3c(c1)OCO3)CCN(C(=O)c1cccc(-n3cccn3)c1)C2	.	/	/	/
O=C(c1[nH]c2ccccc2c1Sc1ccc(Cl)cc1)N1CCCCC1	.	/	.	.
Clc1ccccc1C1Nc2cccc3cccc(c23)N1	.	?	.	18µM
Cc1ccccc1NC(=O)CCNC(=O)Cn1ccc2ccccc2c1=O	.	/	.	.
O=C(Nc1ccccc1)Nc1ncc([N+](=O)[O-])s1	10µM	.	.	.
Fc1ccc(NC(=S)Nc2cccnc2)c(F)c1F	.	.	.	14µM
SMILES	FMDV inh	RE007 growth inh	Tb PYK inh	Sm TGR block
Fc1ccc(C2=NN(c3ccccc3)C(c3ccco3)C2)cc1 (centres undefined)	.	.	.	.
Cc1oc(-c2ccc(Cl)cc2)nc1CS(=O)CC(=O)NCc1ccccn1 (centres undefined)	.	.	.	40µM
O=C(NCCOc1cccc2cccnc12)c1cccs1	.	.	.	.
Cc1ccc2[nH]c3c(c2c1)CN(C(=O)CN1CC(C)OC(C)C1)CC3 (centres undefined)	.	.	.	40µM
COc1cc(/C=C/C(=O)c2ccc3c(c2)OCO3)cc(OC)c1OC	22µM	.	.	.
Cc1ccc2occ(CN3CCN(Cc4ccccc4)CC3)c(=O)c2c1	/	/	/	.
COc1ccc(CNC(=O)CCCOc2cc(=O)n(C)c3ccccc23)cc1	.	.	.	.
CCCN(CC(=O)Nc1ccccc1C)C(=O)c1ccc2ccccc2n1	.	.	.	.
COc1ccccc1NC(=O)CN1C(=O)c2cccc3cccc1c23	.	/	.	.
C=C1C(=O)[C@@]23[C@H](O)C[C@@H]4C(C)(C)CC[C@H](O)[C@]4(C)[C@@H]2C[C@H](O)[C@@H]1[C@H]3O	?	.	.	10µM
COc1ccc(F)cc1-c1cc(NC=O)c2ncc(-c3cc(OC)c(OC)c(OC)c3)n2c1	32µM	.	.	/
c1ccc(N2CCN(c3nnc(Cc4cccnc4)c4ccccc34)CC2)nc1	10µM	.	.	.
COC(=O)c1ccccc1NC(=O)COC(=O)/C=C/c1ccco1	.	.	.	25µM
COc1cc(=O)n2c(c1C(=O)N(C)Cc1cscn1)CCN(C(=O)c1ccc(C)cc1C)CC2	.	/	/	/
CCCS(=O)(=O)c1c(S(=O)(=O)CCC)c2c(N)cccn2c1C(=O)c1ccccc1	.	.	.	50µM
C=CCn1c(O)c(C2=c3ccccc3=NC2=O)c2ccccc21	28.2µM	.	.	?
CN1C(=O)NC(=O)/C(=C/c2ccc([N+](=O)[O-])s2)C1=O	?	?	14µM	8.9µM
O=C(CSc1nccn1Cc1ccc(Cl)cc1)Nc1ccc2c(c1)OCO2	.	/	.	.
Cc1ccc(OCC(=O)c2cc(C)n(-c3ccccc3)c2C)c([N+](=O)[O-])n1	?	.	.	.
COc1cc(OC)c2cc(-c3ccncc3)cnc2c1	.	/	/	/
COCCCn1c(SCC(=O)n2c(C)c(C)c3ccccc32)nnc1-c1ccoc1C	.	.	.	45µM
CCCCN1Cc2c(nc3cc(-c4ccco4)[nH]n3c2=O)C1=O	.	.	.	20µM
CCOc1ccccc1NC(=O)Cn1c(=O)n(CC(=O)NCc2ccccc2Cl)c(=O)c2sccc21	.	/	.	.
CCC(=O)N1CCN(c2ccc(NC(=S)NC(=O)c3cccc([N+](=O)[O-])c3)cc2)CC1	?	.	.	10µM
COc1ccc(N2C(=O)CC(N3CCN(S(=O)(=O)c4ccc(Cl)cc4)CC3)C2=O)cc1 (centres undefined)	.	.	.	.
SMILES	FMDV inh	RE007 growth inh	Tb PYK inh	Sm TGR block
O=C(O)/C=C\C(=O)O	.	.[18.4 µM]	.	.
COc1cc(O)cc(/C=C/c2ccccc2)c1	.	.	.	/
C=C1C(=O)O[C@H]2C[C@H]1[C@@H](OC(C)=O)C/C(C)=C/CC/C(C)=C\CC[C@]2(C)O	7.1µM	.	.	/
O=C1CC(N2CCSCC2)C(=O)N1c1cccc(Cl)c1 (centres undefined)	.	?	.	28µM
Cc1ccccc1N1C(=O)C2ON(c3ccccc3)C(c3ccco3)C2C1=O (centres undefined)	.	.	.	50µM
CCC1CN(CCNC(=O)C2CCCCN2C)Cc2cc(OC)ccc2O1 (centres undefined)	.	/	/	/
Cc1ccc(S(=O)(=O)NCCc2nnc3ccc(SCC(=O)Nc4c(C)cc(C)cc4C)nn23)cc1	.	/	.	.
COc1ccc(N2C(=O)CC(N3CCOCC3)C2=O)cc1 (centres undefined)	.	?	.	25µM
COc1ccc(Cl)cc1NC(=O)c1ccc2c(c1)CCCN2S(C)(=O)=O	.	/	.	.
COc1ccccc1N1CCN(C2CC(=O)N(c3cccc(Br)c3)C2=O)CC1 (centres undefined)	.	?	.	45µM
Cn1c(=O)c2[nH]c(C3CCC3)nc2n(C)c1=O	.	.	.	/
